Reference: PubChem BioAssay (NCI)
About 83,000 compounds went through this panel and 20% of them were active in at least one assay; those are over-represented in the sample as a whole.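 96-well plates, one dose, 48 hours. Percent growth reported; active if below 10.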 A number with no mark means an inactive call. Activity calls are given as the source filed them.

Experiments:
Assay in all cases: NCI-60 one-dose screen, 48 h (100 = growth as untreated, 0 = no growth, -100 = all killed)
Details in all cases: 10 µM unless noted
NCI-H23 lung = test system: NCI-H23 lung
NCI-H226 lung = test system: NCI-H226 lung
NCI-H322M lung = test system: NCI-H322M lung
HOP-62 NSCLC = test system: HOP-62 NSCLC
NCI-H460 lung = test system: NCI-H460 lung
HOP-92 NSCLC = test system: HOP-92 NSCLC
NCI-H522 lung = test system: NCI-H522 lung
A549/ATCC NSCLC = test system: A549/ATCC NSCLC
786-0 renal = test system: 786-0 renal
COLO 205 colon = test system: COLO 205 colon

Row | Compound | growth (NCI-H23 lung) | growth (NCI-H226 lung) | growth (NCI-H322M lung) | growth (HOP-62 NSCLC) | growth (NCI-H460 lung) | growth (HOP-92 NSCLC) | growth (NCI-H522 lung) | growth (A549/ATCC NSCLC) | growth (786-0 renal) | growth (COLO 205 colon)
1 | C=C(CO)[C@@H]1CC[C@]2(COC3CCCCO3)CC[C@]3(C)[C@H](CC[C@@H]4[C@@]5(C)C=C(C=O)C(=O)C(C)(C)[C@@H]5CC[C@]43C)[C@@H]12 (some centres not stated) | -63.6% (active) | -54.3% (active) | -22.6% (active) | -86.8% (active) | -73.1% (active) | -92.5% (active) | -80.5% (active) | -77.4% (active) | -91.2% (active) | 
2 | Cc1ccccc1OCC(O)COc1ccccc1C | 404% | 97.9% | 95.4% | 96.2% | 96.8% | 93.9% | 77% | 84.2% | 100% | 
3 | Cc1[nH]c(C(=O)Nc2cccc(OC3CCNCC3)c2)c(Cl)c1Cl | 75.3% | 91.4% | 84.8% | 86.9% | 77% | 22.9% | 99.2% | 68.6% | 63.8% | -35.3% (active)
4 | Cc1nc2ccccc2c(/C=C/c2ccc(C(F)(F)F)cc2)c1C(=O)/C=C/c1ccccc1 | -12.9% (active) | -0.692% (active) | 20.5% | -34.8% (active) | -74.9% (active) | 16.5% | -61.9% (active) | 6.27% (active) | -14.1% (active) | -54.6% (active)
5 | COc1ccc(Nc2ncc(C(N)=O)c(NCCCNC(=O)C3CCC3)n2)cc1 | 76.9% | 62.7% | 79% | 35.9% | 68.6% | 60.6% | 77.1% | 83.1% | 74.1% | 
6 | O=C(N/N=C/c1ccc(Cl)cc1Cl)c1ccc2nc(-c3ccc(Cl)cc3)[nH]c2c1 | -0.367% (active) | 99.3% | 27.7% | 8.05% (active) | -33.6% (active) | 28.1% | 63.2% | -26.7% (active) | -42.1% (active) | 
7 | Nc1c(C(=O)O)cc(Cl)cc1[N+](=O)[O-] | 90.6% | 96.4% | 103% | 89.7% | 108% | 58.7% | 98.4% | 97.6% | 96.1% | 
8 | CCCCCCC(=O)Nc1ncc(Cc2ccc(C)cc2)s1 | 59.3% | 64.1% | 58.4% | 40.3% | 23.4% | 60.4% | 22.2% | 47.5% | 46% | 
9 | CCOC(=O)C1CCN(c2ccc(N3C[C@@H](CNCc4ccc(C(=N)N)cc4)OC3=O)cc2)CC1 | 97.9% | 97.2% | 103% | 97.5% | 103% | 90.8% | 92.6% | 104% | 100% | 
10 | CCCCCCCCCCCCCCCCCCOc1ccccc1CC(=O)OCC[N+]1(C)CCOCC1 | 66.5% | 49.8% | 79.8% | 55.6% | 69.2% | 44.2% | 39.9% | 62.6% | 68.3% | 
11 | O=C(Nc1ncc(Cc2ccccc2Cl)s1)c1cccs1 | 80.3% | 85.1% | 78% | 66.6% | 57.7% | 58.6% | 51.9% | 54.1% | 86.1% | 85.8%
12 | CNCc1cccc2c1OCCOCCN(C)C(=O)CN(C)S(=O)(=O)c1ccc(cc1)-c1cnc(N)c(n1)C(=O)N2 | 6.92% (active) | -33.3% (active) | 40.4% | -6.9% (active) | -40.9% (active) | 46.5% | 23.5% | 11.9% | -40.3% (active) | 19.9%
13 | C=CCn1c(SCC(=O)Nc2ccc(C(=O)/C=C/c3cc(OC)c(OC)c(OC)c3)cc2)nnc1-c1cc(-c2ccc(OC)cc2)nc2ccccc12 | 93.4% | 94% | 97.5% | 96.5% | 88.9% | 77.4% | 86.3% | 98.1% | 88.7% | 104%
14 | CCN(CC)CCOc1ccc(Nc2ncc3cc(-c4ccc(O)cc4)c(=O)n(C)c3n2)cc1 | 69.8% | 43.8% | 47.7% | 49.9% | 78.9% | 76.6% | 27.3% | 49% | -76.5% (active) | 38.4%
15 | COc1cc2c(cc1O)[C@@]1(C)[C@H](c3ccccc3Br)OC(=O)N1CC2 | 94.3% | 83.9% | 116% | 97.3% | 96.5% | 82.8% | 75.5% | 79.6% | 104% | 117%
16 | C=CCn1c(SCC(=O)Nc2ccc(C(=O)/C=C/c3ccc(OC)cc3)cc2)nnc1-c1ccccc1 | 94.2% | 90.3% | 89% | 91.6% | 103% | 86% | 80.7% | 83% | 73.3% | 101%
17 | Cc1c(Cl)cccc1C(=O)Nc1nc2c(s1)CN(C(=O)Nc1cccc(C(F)(F)F)c1)CC2 | 21.5% | 39.3% | 46.6% | 37.2% | 7.19% (active) | 38.3% | 15.1% | 22.5% | 29.1% | 7.09% (active)
18 | CCOC(=O)c1c(C)nc2ccccc2c1/C=C/c1ccc(OC)cc1 | 46.3% | 61.8% | 95.8% | 71.8% | 78.1% | 44.5% | 53.5% | 57.6% | 77.8% | 83.6%
19 | CCOC(=O)CSc1nc2sc3c(c2c(=O)n1-c1ccc([N+](=O)[O-])cc1)CCCCC3 | 74.5% | 98.8% | 77.2% | 47.7% | 48.1% | 80.3% | 68.8% | 66.1% | 71.3% | 82.8%
20 | COc1ccc2c(c1)c(-c1nc(-c3cn(C)c4ncccc34)cs1)cn2CCO | 89.4% | 70.1% | 77.7% | 81.2% | 74.9% | 70.4% | 60.5% | 79.8% | 80% | 81.2%
21 | CCn1cc(C(=O)NN=C2CCCCCC2)c(=O)c2ccc(C)nc21 | 89.5% | 82% | 88.7% | 94.8% | 92.4% | 80.7% | 75.3% | 82.6% | 87.2% | 97.8%
22 | O=C(Nc1nc(C(=O)N2CCN(C(c3ccccc3)c3ccccc3)CC2)cs1)c1ccc(NC2CCCCC2)c([N+](=O)[O-])c1 | 77.2% | 60.1% | 91.6% | 90.9% | 99.6% | 63.7% | 67.3% | 93.2% | 87.7% | 103%
23 | COc1ccc2nc3ccccc3c(NCc3ccc(F)cc3)c2c1 | 14% | 30% | 22.6% | 28.2% | 5.47% (active) | -11.3% (active) | 18.2% | 19.7% | 6.83% (active) | -54.4% (active)
24 | CCOc1ccc(/C=N\N=C\c2ccc(OCC)cc2)cc1 | 79.5% | 89.1% | 99.1% | 93% | 51.7% | 84.4% | 51.9% | 94.2% | 105% | 96.6%
25 | Nc1ncnc2c1c(-c1ccc(Oc3ccccc3)cc1)nn2CC1SSCC1O (configuration not stated) | 49% | 23.4% | 34.8% | 56.9% | 28% | 6.06% (active) | 37.8% | 42.3% | 63.8% | 35.2%
26 | CCCCCCCCCCCCCCCCCCOc1ccccc1CC(=O)NCC[N+]1(C)CCOCC1 | 67.8% | 69.2% | 65.2% | 53% | 45.7% | -2.9% (active) | 30.8% | 55.6% | 2.4% (active) | 37.6%
27 | O=C1NC(=C(Cl)Cl)/C(=N/S(=O)(=O)NCCc2c[nH]c3ccccc23)N1 | 97.4% | 86% | 27.7% | 56.9% | 66.8% | 39% | 17.2% | 99.3% | 66.5% | 110%
